Measured values reported in PubChem BioAssay AID1159580 (chemical genetic matrix, 2015).
About 2,000 (36%) of roughly 5,500 compounds were called active. Roughly 18% stayed inconclusive and do not appear here. Cut-off read from the data, not from the text of the source: active = normalized growth mostly below about 0.91 (no sharp cut-off); inconclusive = no clear call, values can overlap the other calls; inactive = mostly above about 0.92. This is one part of the list.

Assay: chemical genetic growth profiling, strain panel (AID 1159580);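 note: tested at 20 µM; growth read once vehicle control cultures reached saturation at 30 °C; 1 = growth at the plate median or of vehicle wells; lower values mean less growth of the strain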
Conditions: S. cerevisiae deletion strains, growth OD

Measured: normalized growth

O=C(Nc1cccc(C(=O)Nc2ccc(S(=O)(=O)O)c3cc(S(=O)(=O)O)cc(S(=O)(=O)O)c23)c1)Nc1cccc(C(=O)Nc2ccc(S(=O)(=O)O)c3cc(S(=O)(=O)O)cc(S(=O)(=O)O)c23)c1
inactive: locus YAL040C, strain CLN3, stronger effect = lower value 1.05 | locus YCL061C, strain MRC1 (second series), stronger effect = lower value 0.981 | locus YDR150W, strain NUM1, stronger effect = lower value 0.976 | locus YDR363W, strain ESC2, stronger effect = lower value 1.02 | locus YER002W, strain NOP16, stronger effect = lower value 0.968 | locus YMR263W, strain SAP30, stronger effect = lower value 0.973 | locus YNL153C, strain GIM3, stronger effect = lower value 0.977 | locus YNL175C, strain NOP13, stronger effect = lower value 0.978 | locus YNL197C, strain WHI3, stronger effect = lower value 0.968 | locus YNL224C, strain SQS1, stronger effect = lower value 0.981 | locus YOR083W, strain WHI5 (second series), stronger effect = lower value 0.97
